TDP1 block: qHTS Assay for Inhibitors of Tyrosyl-DNA Phosphodiesterase (TDP1). Tyrosyl-DNA phosphodiesterase 1 (Homo sapiens), Q9NUW8. recombinant TDP1, AlphaScreen DNA substrate cleavage. Potency, µM (doses to about 130 µM), without a hit: top-dose activity change, negative = inhibition, actives largely listed as inhibitors. 350,000 compounds, 0.28% hits; note: potency is the fitted concentration of half-maximal effect; % is set by controls: 0 for no effect and ±100 for the full control effect; nearly all actives have a fitted effect of over 40% in size
Target sequence (Q9NUW8 whole entry, looked up): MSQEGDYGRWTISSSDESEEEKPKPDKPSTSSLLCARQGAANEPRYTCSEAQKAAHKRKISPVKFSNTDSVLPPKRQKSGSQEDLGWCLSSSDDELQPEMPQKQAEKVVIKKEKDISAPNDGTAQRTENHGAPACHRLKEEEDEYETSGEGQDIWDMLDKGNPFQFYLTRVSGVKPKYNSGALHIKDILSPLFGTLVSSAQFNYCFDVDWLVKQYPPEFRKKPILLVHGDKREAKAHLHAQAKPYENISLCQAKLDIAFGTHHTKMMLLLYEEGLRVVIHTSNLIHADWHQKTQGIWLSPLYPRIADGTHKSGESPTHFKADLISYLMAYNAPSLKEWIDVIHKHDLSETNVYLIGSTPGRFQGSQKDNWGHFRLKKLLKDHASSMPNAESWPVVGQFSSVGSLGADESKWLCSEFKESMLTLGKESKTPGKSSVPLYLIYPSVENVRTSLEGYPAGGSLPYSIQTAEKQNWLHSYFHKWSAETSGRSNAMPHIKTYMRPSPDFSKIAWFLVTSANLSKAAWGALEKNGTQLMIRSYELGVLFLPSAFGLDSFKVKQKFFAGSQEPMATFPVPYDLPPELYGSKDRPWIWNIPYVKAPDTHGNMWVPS
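Steps: enzyme plus compound, 15 min RT; add biotin/phosphotyrosine-FITC oligonucleotide (15 nM final), react 5 min; add donor/acceptor beads (10 ug/ml final), 10 min; read AlphaScreen. Tdp1 at 1 nM final.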
IL-1B inflam inh: qHTS for Inhibitors of Inflammasome Signaling: IL-1-beta AlphaLISA Primary Screen | THP-1 LPS/ATP IL-1B secretion, AlphaLISA, 16 h; hits give low values | activity change, % at 57.5 µM | 360,000 compounds, 4.7% hits; in the data active = activity change below about -50%; inconclusive = mostly about -30% to -49%; note: % is set by controls: 0 for no effect and ±100 for the full control effect
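Secreted IL-1B measured by AlphaLISA bead assay after 16 h compound exposure of THP-1 cells; compounds (final up to 57.5 uM) added 1 h before LPS (250 ng/mL) and ATP (1.25 mM) stimulation; lower signal means less secretion.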
HepG2 tox: qHTS for Inhibitors of TGF-b: Cytotox Counterscreen; HepG2 CAGA-GFP viability, ATP luminescence, 18 h; AID 588856, 2011; Potency, µM (doses to about 46.1 µM), for inactives: at the highest dose activity change, negative = cytotoxicity, most hits filed as cytotoxic; 410,000 compounds, 0.76% hits; note: potency is the fitted concentration of half-maximal effect
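CellTiter-Glo luminescence gave cytotoxicity after 18 hours at 37 degrees C. The cells were HepG2 CAGA-GFP in 1% FBS DMEM, stimulated with 500 pg/mL TGF-beta after compound addition. %Activity was normalised to no-cell wells (complete cell-killing) and DMSO (no toxicity), and curves were fitted and classified.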
TDP1 cell CPT: qHTS for Inhibitors of human tyrosyl-DNA phosphodiesterase 1 (TDP1): qHTS in cells in presence of CPT; chicken DT40 Tdp1-/-;hTDP1 cells + 20 nM CPT, ATP luminescence, 48 h; Potency, µM (doses to about 46.2 µM), inactives show at the top dose activity change, negative = growth inhibition, hits mostly inhibitors; 420,000 compounds, 12% hits; note: potency is the fitted concentration of half-maximal effect; % is set by controls: 0 for no effect and ±100 for the full control effect; nearly all actives have a fitted effect of over 55% in size
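Chicken DT40 Tdp1-/- cells stably complemented with human TDP1 were seeded at 400 cells/well in medium containing 20 nM camptothecin, exposed to pin-transferred compounds, and grown at 37 °C for at least 48 hr. Viability was read as ATP luminescence.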
TGFb inhibitor: qHTS for Inhibitors of TGF-b. Potency, µM (titrated, usually from 46.1 µM), without a hit: at the top dose activity, negative = inhibition, usual class: inhibitors. 410,000 compounds, 1.2% hits. HepG2 CAGA-GFP TGF-b/SMAD3 reporter, GFP fluorescence, 18 h; TGF-beta stimulated, 500 pg/mL final; note: potency is the fitted concentration of half-maximal effect; % is set by controls: 0 for no effect and ±100 for the full control effect; nearly all actives have a fitted effect of over 65% in size
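Per well, imaged GFP fluorescence of HEPG2 CAGA-GFP cells gives the signal; cells get compound, then TGF-beta (500 pg/mL final), 18 h at 37 degrees C; %Activity versus -TGF-beta and +DMSO controls.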
TDP1 cell noCPT: qHTS for Inhibitors of human tyrosyl-DNA phosphodiesterase 1 (TDP1): qHTS in cells in absence of CPT. DT40 Tdp1-/- hTDP1 cells, no CPT, ATP luminescence, 48 h. Potency, µM (highest dose often 46.2 µM), for inactives: top-dose activity change, negative = growth inhibition, most hits filed as inhibitors. 420,000 compounds, 15% hits. AID 686978, 2013; note: potency is the fitted concentration of half-maximal effect; % is set by controls: 0 for no effect and ±100 for the full control effect; nearly all actives have a fitted effect of over 55% in size
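Luminescent ATP content (CellTiter-Glo) served as the growth readout. Knockout chicken DT40 cells expressing human TDP1 were exposed to compounds without camptothecin for a minimum 48 hr at 37 °C.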
The depositor's hits bear a star; ? = inconclusive; / = not tested or not shown; [ ] = dose if it differs, or a comment. Hits are enriched below; roughly 18% of the tested compounds scored in any of these assays. Unless noted, calls come from the whole dose curve; as a rule, active = well fitted curve in the direction sought with a large enough effect; inconclusive = small, poorly fitted or top-dose-only effect, or another doubt; inactive = no such curve, though single readings can be large; an effect the other way counts as inactive or inconclusive.

SMILES | TDP1 block | IL-1B inflam inh | HepG2 tox | TDP1 cell CPT | TGFb inhibitor | TDP1 cell noCPT
Cc1ccc(Cc2c(-c3ccc(F)cc3)nc3c(Cl)cc(C(F)(F)F)cn23)cc1 | / | 12.3 | 2.5% | -29.8% | 7.4% | -14.8%
CCC(C)(C)n1nnnc1C(c1cccs1)N1CCc2ccccc21 (centres undefined) | 1.1% | 2.8 | -30.6% | 29.1µM* | 12.6µM* | 16.4µM*
C=CCn1c(COc2ccc(Cl)cc2)nnc1SCC(=O)N/N=C/c1ccccc1 | 5.9% | 21.7 | -56.7% | -13.6% | 0.0% | -10.0%
Cc1ccc(C)c(CSc2cn(CCNC(=O)c3cccs3)c3ccccc23)c1 | 3.2% | / | -13.5% | ? | ? | 23.1µM*
CC(=O)c1cccc(NC(=O)C(C)N(C)CC(=O)Nc2ccc(Cl)cc2)c1 (centres undefined) | 5.5% | -24.9 | 15.6% | ? | -10.7% | ?
Cc1cc(=O)oc2cc(NC(=O)COc3cccc(C(F)(F)F)c3)ccc12 | -3.8% | -21.6 | -3.1% | ? | 2.7% | ?
CC(C(=O)NC(C)(C)C)n1c(C(c2ccccc2)c2ccccc2)nc2ccccc21 (centres undefined) | / | -2.1 | / | ? | / | ?
COc1ccc(OC)c(NC(=O)c2c(NCc3ccc(N(C)C)cc3)sc3c2CCCC3)c1 | 11.4% | / | -50.6% | 20.6µM* | 0.0% | ?
COc1cccc(/C=N/Nc2nn3cnnc3c3ccccc23)c1O | 3.9% | 54.2 | -46.0% | 2.59µM* | -3.5% | 1.16µM*
COc1ccc(CCNC(=O)C(=O)NCc2cccs2)cc1OC | 0.0% | 28.5 | -5.1% | ? | -9.2% | 29.1µM*
Cc1cccc(C(=O)N2CCC(=O)N(C(COCc3ccccc3)Cc3ccccc3)CC2)c1 (centres undefined) | 5.3% | -24.1 | -7.5% | ? | 2.5% | 25.9µM*
COc1ccccc1N1CCN(C(=O)/C=C/c2ccc3c(c2)OCO3)CC1 | 4.8% | 13.1 | 2.1% | 20.6µM* | -3.3% | 20.6µM*
C#CCSc1nccc(-c2nn(-c3ccc(C)cc3)ccc2=O)n1 | 2.9% | 71.1 | 8.5% | ? | -2.2% | 25.9µM*
CCN1CCOC(=O)C1CC(=O)Nc1ccc(C)c(Cl)c1 (centres undefined) | 1.9% | / | -35.3% | 7.31µM* | ? | 5.8µM*
Cc1ccc(NC(=O)c2cc(N3C(=O)C=CC3=O)ccc2N2CCOCC2)cc1Cl | 1.1% | -57.4* | -66.4% | 4.11µM* | ? | 3.66µM*
O=C(OCC(=O)N1CCCCCC1)c1cc(S(=O)(=O)N2CCOCC2)ccc1F | / | -9.6 | 5.5% | -0.7% | -5.2% | -3.1%
O=C(NCC(c1cccnc1)N1CCOCC1)C1CCCCC1 (centres undefined) | 0.0% | 6.7 | 10.5% | 16.6% | -1.8% | -5.3%
CCN(CC)S(=O)(=O)c1cccc(C(=O)N[C@H](C(=O)NCc2ccc(Cl)cc2)C(C)C)c1 | -4.0% | -22.5 | -36.6% | 23.1µM* | -14.7% | 14.6µM*
CCOC(=O)C1=C(CSc2nc3ccccc3s2)NC(=O)NC1c1cc(C)ccc1C (centres undefined) | -2.0% | ? | 11.2µM* | ? | 11.2µM* | 23.1µM*
CC(=O)N1c2ccc(S(=O)(=O)N(C)CC(=O)NCc3ccccc3)cc2CC1C (centres undefined) | 0.2% | 13.5 | -4.5% | -15.2% | -2.1% | 0.3%
Nc1nonc1OCCN1CCN(c2ccc([N+](=O)[O-])c3cccnc23)CC1 | / | 4.4 | -20.0% | 23.1µM* | -19.5% | ?
Cc1ncc2c(c1CNC(=O)/C=C/c1cccs1)CCN(C(=O)c1cc(C(C)C)on1)C2 | / | / | / | 5.9%[9.04 µM] | / | -13.4%
